# The whole screen tested about 360,000 compounds, of which about 2,800 (0.78%) were called active. No stated cut-off is given here; in the data, active means inhibition above about 26%; inactive means the rest. Many of the other results were omitted from the sample, so actives are more common in it than they were.
# Tested on: Nicotinate-nucleotide adenylyltransferase NadD (Staphylococcus aureus N315)
# Experiment: inhibitors of S. aureus NadD, primary screen, biochemical, colorimetric, uHTS (AID 602399)
# Conditions: purified NadD enzyme, colorimetric absorbance read-out; at 20 µM; active compounds read high
row,SMILES,inhibition
1,CCn1c(SCC(=O)Nc2ccc(C)cc2)nc2nc3c(cc2c1=O)CCCC3,8.14% (inactive)
2,CCc1ccc(-n2c(=S)sc3c(=O)n(-c4ccccc4OC)c(=S)[nH]c32)cc1,26.4% (active)
3,O=c1oc(-c2ccco2)nc2sc3c(c12)CCCCC3,-5.51% (inactive)
4,CC(C)C[C@@H](CO)N1CCN(Cc2ccc(O)cc2)CCC1=O,4.79% (inactive)
5,COc1ccc(-n2c(SCC(=O)Nc3sc4c(c3C#N)CCCC4)nnc2-c2ccc(O)cc2)cc1,33.1% (active)
6,Cn1cccc1Cc1nnc(SCC(=O)NCc2ccc3c(c2)OCO3)n1CCc1ccccc1,7.11% (inactive)
7,Cc1noc(C)c1COC(=O)c1cc2ccccc2cc1O,-3.66% (inactive)
8,CCOC(=O)C1Sc2[nH]c(=O)sc2C(c2ccc(Cl)cc2)C1C(=O)OCC (stereo not drawn),13.4% (inactive)
9,CNC(=O)c1ccc(CN(C)C(=O)c2cc(C3CC3)nc3c2cnn3C(C)C)cc1,2.58% (inactive)
10,O=C(COC(=O)c1cc(=O)[nH]c2ccccc12)Nc1nc(-c2cccc(Br)c2)cs1,42.5% (active)
11,Cc1ccc(C(=O)NN(CCC#N)C2=NS(=O)(=O)c3ccccc32)cc1,2.03% (inactive)
12,CCCN(c1ccc(C(C)C)cc1)S(=O)(=O)c1c(C)[nH]c(=O)[nH]c1=O,6.85% (inactive)
13,CC(=O)N1c2ccc(S(=O)(=O)N3CCC(C(=O)NC4CCCCC4C)CC3)cc2CC1C (stereo not drawn),1.28% (inactive)
14,CCN(CC)c1ccc(NC(=O)CN2C(=O)NC3(CCc4ccccc43)C2=O)cc1 (stereo not drawn),-4.85% (inactive)
15,CC(=O)Nc1ccc(C(=O)Nc2nc(-c3cc(C)n(Cc4ccccc4)c3C)cs2)cc1,41.8% (active)
16,CCOCCCN1C(=O)C2C(C(=O)Nc3ccc(OCC)cc3)C3C=CC2(O3)C1C(=O)NC1CCCCC1 (stereo not drawn),-6.7% (inactive)
17,CC(=O)Nc1ccc(S(=O)(=O)NC2(C(F)(F)F)C(=O)NC(C)=C2C#N)cc1 (stereo not drawn),-2.54% (inactive)
18,Cc1ccc(C(=O)N/C(=C/c2ccc(-c3cccc([N+](=O)[O-])c3)o2)C(=O)NCCCN(C)C)cc1,-9.94% (inactive)
19,Cn1cncc1C#Cc1c(-c2ccsc2)sc2ccccc12,30% (active)
20,Cn1c(SCC(=O)N/N=C/c2ccc(O)c(O)c2)nc2ccccc21,-4.08% (inactive)

row,SMILES,inhibition
1,NNc1cccc(C=Cc2ccccc2)cc1=O,33.2% (active)
2,Cc1c(C#N)c(NC(=O)c2ccccc2)n(Cc2ccccc2)c1C,-5.49% (inactive)
3,COc1ccc(NC(=O)N(C)C[C@@H]2OCc3cn(nn3)CCCC(=O)N([C@H](C)CO)C[C@H]2C)c(OC)c1,-0.14% (inactive)
4,CC(C)Oc1ccc(CCc2nnc(SCC(=O)O)n2-c2ccccc2)cc1,-4.23% (inactive)
5,C#CCOCCOCCOCCNc1nc(N2CCN(C(=O)C([C@@H](C)O)n3cc([C@@H](N)CCCCN)nn3)CC2)nc(N2CCN(C(=O)[C@H](CCCCN)n3cc(CN)nn3)CC2)n1 (stereo partly drawn),-6.21% (inactive)
6,Cc1cc(OCCCC(=O)Nc2cc(S(=O)(=O)N3CCOCC3)ccc2N2CCOCC2)ccc1Cl,-12.2% (inactive)
7,COC(=O)c1ccc2nc(-c3ccc(C)cc3)c(Cc3ccc(OC)cc3C)n2c1,31.6% (active)
8,O=c1c(-c2ccccc2)cnc2n1CCS2,-3.39% (inactive)
9,CC(=O)NC1(c2cccc(F)c2)CCN(CC(=O)NC(C)C)CC1,-2.5% (inactive)
10,CN(Cc1nc2ccc(F)cc2[nH]1)Cc1nc(CC2CC2)no1,-3.27% (inactive)
11,O=C(CC1C(=O)NCCN1CC(c1ccccc1)c1ccccc1)NCCc1cn[nH]c1 (stereo not drawn),7.62% (inactive)
12,CC(=O)NCCn1c(SCC(=O)Nc2ccc(C)cc2)nc2ccccc2c1=O,-6.19% (inactive)
13,O=C(COc1ccc([N+](=O)[O-])cc1)Nc1cccc(C(=O)Nc2ccccc2C(=O)O)c1,-2.45% (inactive)
14,COc1cccc(CN(C)CC(=O)Nc2sc3c(c2C#N)CCC3)c1,-5.48% (inactive)
15,Cc1c(C(=O)OC(C)C)sc(NC(=O)c2cccnc2)c1C#N,7.06% (inactive)
16,O=C(N/N=C/C=C/c1ccco1)c1cccs1,5.08% (inactive)
17,CN(CC(=O)NCc1ccc2c(c1)OCO2)CC(=O)Nc1ccc(F)c(F)c1F,-3.42% (inactive)
18,CCOC(=O)C(C)n1nc(-c2ccccc2)c2ccccc2c1=O (stereo not drawn),4.56% (inactive)
19,COc1ccc([N+](=O)[O-])cc1C1NN=C(c2cccc3ccccc23)S1 (stereo not drawn),17.6% (inactive)
20,COc1cccc(CN(C)C(=O)CC[C@H]2O[C@@H](n3cnc4c(NC(=O)c5ccccc5)ncnc43)[C@H](O)[C@@H]2O)c1,-1.41% (inactive)

row,SMILES,inhibition
1,CCc1c(C)c2c(C)[nH]nc2oc1=O,-0.195% (inactive)
2,CCOC(=O)C1=C(C)Nc2sc(C(=O)c3ccc(Br)cc3)c(N)c2C1c1ccc(C(=O)OC)cc1 (stereo not drawn),33.6% (active)
3,Cc1cccc(NC(=O)CN2CCN(C(=O)C3CCN(C(=O)/C=C/c4ccccc4)CC3)CC2)c1C,5.55% (inactive)
4,C/C(=N\NC(=O)CNc1cccc2ccccc12)c1ccc(Br)s1,64.5% (active)
5,COCCNC(=O)CN(Cc1ccco1)C(=O)CCC(=O)Nc1nccs1,-5.06% (inactive)
6,O=C(CSc1nnc(-c2cnccn2)n1Cc1ccco1)c1ccc(Cl)c(Cl)c1,10.3% (inactive)
7,C[C@H](CO)N1C[C@H](C)[C@H](CN(C)C(=O)Nc2ccc(C(F)(F)F)cc2)Oc2c(NC(=O)c3ccncc3)cccc2C1=O,34% (active)
8,Clc1ccc(C2=CSC3=Nc4cccc5cccc(c45)N23)cc1,46.9% (active)
9,Cc1nc(N2CCC(C)CC2)c2c(C)c(C(=O)Nc3cc(F)ccc3C)sc2n1,7.17% (inactive)
10,COc1cc(-c2nnc(Cn3cc(C(F)(F)F)ccc3=O)o2)cc(OC)c1OC,-3.86% (inactive)
11,O=C1CSC(=S)N1/N=C/c1ccc(O)c([N+](=O)[O-])c1,5.51% (inactive)
12,Cn1c(=O)[nH]c(=O)c2c1nc(CN1CCN(c3ccccc3F)CC1)n2CCc1ccccc1,0.696% (inactive)
13,COC(=O)COc1ccc2c(c1C)O/C(=C\c1ccco1)C2=O,-6.79% (inactive)
14,Cc1ccsc1/C=N/n1c(=S)[nH]nc(C)c1=O,1.04% (inactive)
15,CCOC(=O)c1sc(=NC(=O)c2ccc(Br)cc2)n(C)c1C,-0.0934% (inactive)
16,N#CCC(=O)Nc1ccc(C(=O)OCC(=O)Nc2sc3c(c2C#N)CCCC3)cc1,32.6% (active)
17,Oc1ccccc1C1=NN(c2ccccc2)C(c2ccccc2)C1 (stereo not drawn),-11.2% (inactive)
18,Cc1c(CCC(=O)N[C@@H](CC(C)C)C(=O)O)c(=O)oc2c(C)c3oc4c(c3cc12)CCCC4,-0.714% (inactive)
